The test deals with T1, CRBN, Q96SW2.
T1 chain: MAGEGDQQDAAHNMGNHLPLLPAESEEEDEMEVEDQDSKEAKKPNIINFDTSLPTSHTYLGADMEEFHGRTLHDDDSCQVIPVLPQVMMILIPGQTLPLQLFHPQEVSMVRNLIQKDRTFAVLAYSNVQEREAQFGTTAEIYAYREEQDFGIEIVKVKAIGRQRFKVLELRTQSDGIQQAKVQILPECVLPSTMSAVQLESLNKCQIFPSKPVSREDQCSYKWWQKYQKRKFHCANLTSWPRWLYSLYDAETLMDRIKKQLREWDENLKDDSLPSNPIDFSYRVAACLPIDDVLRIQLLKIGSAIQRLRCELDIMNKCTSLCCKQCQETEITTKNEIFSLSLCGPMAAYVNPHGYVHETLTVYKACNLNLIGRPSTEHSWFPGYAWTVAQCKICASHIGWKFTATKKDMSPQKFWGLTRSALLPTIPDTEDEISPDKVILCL
The experiment in a line: log2 fold change of degron read counts, EGFP-low vs EGFP+ sorted cells (limma voom), compound-induced degradation; higher = more compound-induced degradation of the degron-EGFP fusion; degrons are variants of IKZF1/3 zinc finger 2; compound dose not given here. The conditions noted are these: Jurkat, 18 h.

[1] abbreviates: compound: compound 19 (5-tert-butyl-thalidomide).
[2] abbreviates: compound: compound 22 (5-morpholino-thalidomide).
The mark [3] stands for this setting: compound: compound 33 (diphenyl IMiD analogue).

Over roughly 8,300 sequences, “log2 fold change of degron read counts, EGFP-low vs EGFP+ sorted cells (limma voom), compound-induced degradation” has its median near -1.1; the highest 2% begin near 3.2. The sample holds the highest values, similar sequences and a random draw of the others, so the mix is not that of the screen.

From the supplement of paper PMC12645437, “Orthogonal IMiD-Degron Pairs Induce Selective Protein Degradation in Cells” (ACS Chemical Biology, 2025) come the findings set out here.
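Further: pooled lentiviral library of zinc finger degron-EGFP fusions in mCherry-positive Jurkat cells, FACS-sorted after compound exposure, with degron abundance counted by next-generation sequencing.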

B1: 46F_47L_49P_50Q_52G_53A_54T_55F_67L_, Q9UKT9 (peptide)
chain: FLCPQCGATFTQKGNLLRHIKL
Consider B1, for which the “log2 fold change of degron read counts” value was -3.01 under setting [1], -2.75 under setting [2], -0.206 under setting [3] and -0.949 (compound: thalidomide).

B2: 46F_47L_49E_50I_52G_53H_54M_55F_67L_, Q9UKT9 (peptide)
chain: FLCEICGHMFTQKGNLLRHIKL
Turning to B2, the “log2 fold change of degron read counts” value under setting [1] is -2.82, the “log2 fold change of degron read counts” value under setting [2] was -2.78, the “log2 fold change of degron read counts” value under setting [3] is -2.56 and the “log2 fold change of degron read counts” value (compound: thalidomide) was -2.3.

B3: 46F_47G_49P_50I_52G_53R_54G_55F_67L_, Q9UKT9 (peptide)
chain: FGCPICGRGFTQKGNLLRHIKL
For B3, the “log2 fold change of degron read counts” value under setting [1] was found to be 2.07, the “log2 fold change of degron read counts” value under setting [2] is -0.191, the “log2 fold change of degron read counts” value under setting [3] was 0.245 and the “log2 fold change of degron read counts” value (compound: thalidomide) was -0.872.

B4: 46F_47T_49P_50Q_52G_53A_54T_55F_67L_, Q9UKT9 (peptide)
chain: FTCPQCGATFTQKGNLLRHIKL
As to B4, the “log2 fold change of degron read counts” value runs as follows: under setting [1], -2; under setting [2], -0.214; under setting [3], 1.22; (compound: thalidomide) 0.676.

B5: 46F_47T_49N_50Q_52G_53A_54I_55F_67L_, Q9UKT9 (peptide)
chain: FTCNQCGAIFTQKGNLLRHIKL
B5: the “log2 fold change of degron read counts” value was -2.47 under setting [1], -2.59 under setting [2], -1.37 under setting [3] and -1.93 (compound: thalidomide).

B6: 46F_47V_49P_50Q_52G_53A_54E_55F_67L_, Q9UKT9 (peptide)
chain: FVCPQCGAEFTQKGNLLRHIKL
For B6, the “log2 fold change of degron read counts” value under setting [1] is -2.41, the “log2 fold change of degron read counts” value under setting [2] is -1.67, the “log2 fold change of degron read counts” value under setting [3] is -0.946 and the “log2 fold change of degron read counts” value (compound: thalidomide) is -0.352.

B7: 46F_47E_49E_50I_52G_53R_54D_55F_67L_, Q9UKT9 (peptide)
chain: FECEICGRDFTQKGNLLRHIKL
Turning to B7, the “log2 fold change of degron read counts” value under setting [1] was -3.1, the “log2 fold change of degron read counts” value under setting [2] is -3.32, the “log2 fold change of degron read counts” value under setting [3] was -2.34 and the “log2 fold change of degron read counts” value (compound: thalidomide) was -2.82.

B8: 46L_47G_49E_50I_52G_53F_54N_55C_67L_, Q9UKT9 (peptide)
chain: LGCEICGFNCTQKGNLLRHIKL
Consider B8, for which the “log2 fold change of degron read counts” value was -0.546 under setting [1], -1.21 under setting [2], -1.47 under setting [3] and -1.13 (compound: thalidomide).
